Measurements: PubChem BioAssay (Tox21)
Inconclusive results are not listed. Calls of active or inactive are those of the source. Unless noted, calls come from the whole dose curve; as a rule, active = well fitted curve in the direction sought with a large enough effect in the repeat runs; inconclusive = weak or mixed curves; inactive = no such curve, though single readings can be large; an effect the other way counts as inactive or inconclusive.

Legend:
[1] = target: Thyrotropin receptor (Homo sapiens) (UniProt P16473); assay: qHTS assay to identify small molecule agonists of the thyroid stimulating hormone receptor (TSHR) signaling pathway (AID 1224843; calls by dose curve; note: nearly all actives have a fitted effect of over 45% in size)
Method in brief: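 Screening of the Tox21 10K collection used HEK293 cells engineered with TSHR at 800 cells per well. After a 30-min room-temperature compound exposure, HTRF cAMP reagents were added and fluorescence recorded 1 h later.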

[2] = qHTS assay to identify small molecule agonists of the hypoxia (HIF-1) signaling pathway - cell viability counter screen (AID 1224844; calls by dose curve; note: nearly all actives have a fitted effect of over 50% in size; note: potency is the fitted concentration of half-maximal effect)
Method in brief: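 Multiplexed with the HRE beta-lactamase assay, this viability read used CellTiter-Glo luminescence (30 min, RT) on HRE-bla ME-180 cells treated 17 hrs with compounds in 0.5% dialyzed FBS medium.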

[3] = qHTS assay to identify small molecule agonists of H2AX (AID 1224845; active = well fitted activation curve with a large enough effect in the signal ratio in the repeat runs, not every such curve was filed as active; the % refers to the signal ratio)
Method in brief: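 Phospho-H2AX Ser139 measured by HTRF (ex 320 nm; em 665 and 620 nm) after 24 hr antibody incubation. Compounds, 15 concentrations, 0.76% DMSO, were applied to CHO-K1 cells for 3hr at 37C before lysis.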

[4] = qHTS assay to identify small molecule agonists of H2AX - cell viability counter screen (AID 1224847; calls by dose curve; note: top concentration of the series differs between compounds; nearly all actives have a fitted effect of over 30% in size)
Method in brief: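 Compounds tested at 15 concentrations were incubated 3 hr at 37C with wild-type CHO-K1 cells; cellular ATP-based luminescence (CellTiter-Glo) indicated viability.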

[5] = qHTS assay to identify small molecule agonists of the estrogen related receptor (ERR) signaling pathway from Tox21 library (AID 1224849; calls by dose curve; note: nearly all actives have a fitted effect of over 15% in size); details: ERR reporter cell line, ONE-Glo luciferase, 18 h; at 92.4 µM (top of the series) unless noted
Method in brief: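 Six hours post-seeding at 37 C/5% CO2, ERR cells receive DMSO-solubilised compounds; after 18 h at 37 C, ONE-Glo reagent is applied and luminescence recorded.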

[6] = qHTS RealTime-Glo MT Cell Viability Assay in HepG2 cells - 24 hour (AID 1224867); note: nearly all actives have a fitted effect of over 50% in size
Method in brief: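 Tox21 10K library screened in qHTS format on HepG2 cells carrying RealTime-Glo reagents. Compounds were added after a 5 h preincubation, and the luminescent signal from continuous culture was measured repeatedly during 40 h treatment.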

[7] = A CellTox Green Cytotoxicity Assay to monitor cytotoxicity in HEK293 cells - 0 hour (AID 1224869); note: nearly all actives have a fitted effect of over 50% in size
Method in brief: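 Seeding of HEK293 cells together with cytotoxicity dye preceded a 5 h incubation at 37 C/5% CO2. Test compounds in DMSO were then added and fluorescence monitored across 40 h.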

[8] = qHTS assay to identify small molecule agonists of the hypoxia (HIF-1) signaling pathway (AID 1224846; active = well fitted activation curve with a large enough effect in the signal ratio in the repeat runs, not every such curve was filed as active; the % refers to the signal ratio)
Method in brief: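 Hypoxia-pathway activation was scored as increased beta-lactamase from an HRE-controlled reporter in ME-180 cells; plated at 2,000 cells per well with 0.5% dialyzed FBS, they were exposed 17 hrs to compounds and then given CCF4-AM.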

[9] = qHTS RealTime-Glo MT Cell Viability Assay in HEK293 cells - 32 hour (AID 1224868); note: top concentration of the series differs between compounds; nearly all actives have a fitted effect of over 50% in size
Method in brief: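 Luminescence generated by NanoLuc from substrate produced by living HEK293 cells served as the viability signal. Each value reflects the reading at its stated time point during continuous 40 h compound exposure at 37 C.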

[10] = qHTS assay to identify small molecule antagonists of the estrogen related receptor (ERR) signaling pathway from Tox21 library (AID 1224848); note: nearly all actives have a fitted effect of over 50% in size
Method in brief: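 Antagonist-mode screen of the Tox21 10K library in an NTP-provided ERR reporter cell line; 18 h compound exposure at 37 C, luminescence measured with ONE-Glo.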
% is set by controls: 0 for no effect and ±100 for the full control effect.

Sequence of Thyrotropin receptor (Homo sapiens) (P16473 whole entry, looked up): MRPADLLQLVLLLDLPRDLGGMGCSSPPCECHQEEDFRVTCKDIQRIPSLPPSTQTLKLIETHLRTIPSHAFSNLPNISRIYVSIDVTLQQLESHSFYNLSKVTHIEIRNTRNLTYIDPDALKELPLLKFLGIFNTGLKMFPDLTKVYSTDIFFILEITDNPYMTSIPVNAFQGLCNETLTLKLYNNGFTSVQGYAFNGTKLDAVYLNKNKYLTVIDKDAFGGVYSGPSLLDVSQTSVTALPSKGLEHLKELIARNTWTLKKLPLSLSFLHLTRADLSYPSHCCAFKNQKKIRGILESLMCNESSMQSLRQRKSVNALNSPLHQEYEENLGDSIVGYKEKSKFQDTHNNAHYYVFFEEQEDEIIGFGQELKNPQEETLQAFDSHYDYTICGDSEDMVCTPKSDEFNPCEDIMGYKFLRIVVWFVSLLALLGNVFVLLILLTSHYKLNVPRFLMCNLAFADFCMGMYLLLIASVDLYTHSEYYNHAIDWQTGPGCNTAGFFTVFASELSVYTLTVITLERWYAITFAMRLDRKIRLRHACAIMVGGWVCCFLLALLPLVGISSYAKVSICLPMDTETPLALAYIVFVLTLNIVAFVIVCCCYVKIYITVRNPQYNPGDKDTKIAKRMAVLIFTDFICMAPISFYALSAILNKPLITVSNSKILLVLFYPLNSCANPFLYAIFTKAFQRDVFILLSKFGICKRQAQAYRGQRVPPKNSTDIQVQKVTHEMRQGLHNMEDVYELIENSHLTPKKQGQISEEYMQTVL

CCN(CCCCOC(=O)c1ccc(OC)c(OC)c1)C(C)Cc1ccc(OC)cc1 (configuration not stated)
inactive: Potency [1] | Potency [2] | Potency [3] | Potency [4] | activity change, positive = activation [5] -16.6% [at 42.5 µM] | outcome [6] | Potency [7]

c1ccc(CCNc2nc(-c3ccccc3)cs2)cc1
inactive: Potency [1] | Potency [2] | Potency [3] | outcome [8] | outcome [6] | Potency [9] | Potency [7]

CCCCCCOC(=O)c1ccccc1
active: Potency [2] 19.5 µM
inactive: Potency [1] | Potency [3] | Potency [4] | Potency [10] | outcome [6] | Potency [7]

O=C1C=CCCC1
inactive: Potency [1] | Potency [2] | Potency [3] | outcome [8] | outcome [6] | Potency [9] | Potency [7]

CCc1c(C)[nH]c2c1C(=O)C(CN1CCOCC1)CC2 (configuration not stated)
inactive: Potency [1] | Potency [2] | Potency [3] | Potency [4] | outcome [6] | Potency [9] | Potency [7]

Cc1ccc2ccccc2c1[N+](=O)[O-]
inactive: Potency [1] | Potency [2] | Potency [3] | Potency [4] | outcome [6] | Potency [9] | Potency [7]

CCC(C)C1N=C(C)C(C)S1 (configuration not stated)
inactive: Potency [1] | Potency [2] | Potency [3] | Potency [4] | Potency [10] | outcome [6] | Potency [9] | Potency [7]

C/C=C1\[C@H]2C=C(C)C[C@]1(N)c1ccc(=O)[nH]c1C2
inactive: Potency [1] | Potency [2] | Potency [3] | Potency [4] | outcome [6] | Potency [9] | Potency [7]

COC(=O)/C=C/C(C)=C\C=C\C(C)=C\C=C\C=C(C)\C=C\C=C(C)\C=C\C(=O)O
inactive: Potency [1] | Potency [2] | Potency [3] | Potency [10] | activity change, positive = activation [5] 4.73% | outcome [6] | Potency [9] | Potency [7]

O=[N+]([O-])c1ccccc1CCO
inactive: Potency [1] | Potency [2] | Potency [3] | Potency [4] | outcome [6] | Potency [9] | Potency [7]
